Values joined by “and” are separate entries in the source; they are usually repeats but may differ in a detail not shown here. Identical values can stand only once. Values without a mark were called inactive. Results filed as inconclusive are left out. Active and inactive are the calls of the source. Unless noted, the call rests on the fitted dose curve; in most records, active means well fitted curve in the direction sought with a large enough effect; inconclusive means small, poorly fitted or top-dose-only effect, or another doubt; inactive means no such curve, though single readings can be large; an effect the other way counts as inactive or inconclusive.

A short description of assay [1]: KB-8-5-11 P-gp reporter qHTS against the NCATS DSHEA and TCM libraries (AID 1919977). Further: 0% is about no effect. Put shortly:
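P-gp-overexpressing KB-8-5-11 cells (500/well) were plated in colchicine-free DMEM with 10% FBS, attached ~4 h, then exposed to substance titrations for ~72 h at 37C. Viability was read by CellTiter-Glo luminescence.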
On the technique in general: qHTS replaces the single test concentration by a dilution series.

Assay [2] can be described thus: Cell Viability - BJ (AID 421; calls by dose curve;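 further: potency means the concentration at half of the fitted maximal effect; cells exposed to compound for 40 hours at 37 °C before readout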). Conditions: BJ fibroblast viability, qHTS. Put shortly: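 Normal human BJ foreskin fibroblasts, 1500/well in complete medium, treated 40 hr at 37 °C. Cellular ATP by CellTiter-Glo luminescence; normalized to DMSO and 100 uM tamoxifen, AC50 from Hill fit.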
Assay [3] in a line: Cell Viability - HepG2 (AID 433; calls by dose curve;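 further: potency means the concentration at half of the fitted maximal effect; cells exposed to compound for 40 hours; potency for ATP loss meaning cytotoxicity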). Conditions: qHTS. Put shortly:
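HepG2 hepatocellular carcinoma cells (1500/well) were treated with compounds for 40 h at 37 °C in complete medium; intracellular ATP was read by CellTiter-Glo luminescence. Data were normalized to DMSO and 100 uM tamoxifen, and AC50 came from Hill fits.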

Assay [4] in a line: Cell Viability - MRC5 (AID 434; calls by dose curve;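 further: potency means the concentration at half of the fitted maximal effect; cells exposed to compound for 40 hours at 37 °C; potency reflects cytotoxicity seen as loss of intracellular ATP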). Conditions: MRC5 lung fibroblast viability, qHTS. The essentials: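 AC50 values come from Hill-equation fits of intracellular ATP loss, measured by CellTiter-Glo luminescence. Normal lung fibroblasts (MRC5) had 40 hr compound treatment at 37 C, normalized between DMSO and 100 uM tamoxifen.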
Assay [5] in a line: Cell Viability - N2a (AID 540).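 Further: plate controls were DMSO alone for no effect and tamoxifen control for full effect; nearly all actives have a fitted effect of over 45% in size.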 Conditions: N2a mouse neuroblastoma cell viability; at 92.2 µM (top of the series). Put shortly: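 N2a mouse neuroblastoma, 1500 cells/well, 5 hr settle; compound 40 hr, 37 °C; CellTiter-Glo 20 min RT; luminescence; Hill-fit AC50.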
Assay [6] in a line: Cell Viability - HUV-EC-C (AID 542).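 Further: cells exposed to compound for 40 hours; on the % scale 0 is the no-effect control and ±100 the full control effect; nearly all actives have a fitted effect of over 35% in size.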 The essentials: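 Luminescent ATP read-out (CellTiter-Glo, 20 min room temperature) after 40 hr compound treatment of HUV-EC-C cells at 37 °C. Concentration-response data fitted with the standard Hill equation to give AC50; tamoxifen and doxorubicin served as positive controls.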
The nature of assay [7]: Cell Viability - SH-SY5Y (AID 544).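 Further: cells exposed to compound for 40 hours; nearly all actives have a fitted effect of over 55% in size.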 Conditions: SH-SY5Y neuroblastoma cell viability; viability change, negative = cytotoxic: at 92.2 µM (top of the series). Put shortly:
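SH-SY5Y, 1500 cells/well, 5 hr pre-incubation 37 °C; cpd 40 hr 37 °C; CellTiter-Glo 20 min RT; luminescence (ATP) read. qHTS concentration-response, Hill fit → AC50. Tamoxifen, doxorubicin as positive controls.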

A short description of assay [8]: Cell Viability - Renal Proximal Tubule (AID 545).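 Further: cells exposed to compound for 40 hours; nearly all actives have a fitted effect of over 40% in size.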 Conditions: renal proximal tubule cells viability; at 91.7 µM (top of the series), primary cells of rat origin unless noted. The essentials:
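Primary rat renal proximal tubule cells (1000/well) were treated with compounds for 40 hr at 37 °C in complete medium. Intracellular ATP was measured by CellTiter-Glo luminescence, and AC50 values came from Hill-equation fits of concentration-response data.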

A short description of assay [9]: Cellular Toxicity (caspase-3) Jurkat (AID 655).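 Further: cells exposed to compound for 16 h at 37 °C before reading.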 Conditions: Jurkat caspase-3 activation, luminescence, DMSO = 0%, tamoxifen = 100%; at 92.2 µM (top of the series). Put shortly: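 Jurkat cells (5000/well) in complete medium were treated with compounds for 16 hr at 37 °C, then Caspase-Glo 3/7 luminescence was read after 20 min at room temperature. Data normalized to DMSO (basal) and 100 uM tamoxifen (100%); AC50 from Hill fit.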

Assay [10] can be described thus: Cellular Toxicity (caspase-3) HUV-EC-C (AID 656). Put shortly: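 HUV-EC-C endothelial cells, 1000/well, were pre-incubated 5 hr at 37°C, then exposed to compounds for 16 hr at 37°C. Caspase-Glo 3/7 luminescence was read after 20 min at room temperature. AC50 came from Hill fits, normalized to DMSO and 100 uM tamoxifen.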
Assay [11] is described as follows: Cellular Toxicity (caspase-3) SHSY5Y (AID 657). Put shortly:
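SH-SY5Y human neuroblastoma cells (1500/well) were treated with compounds for 16 h at 37 °C, then Caspase-Glo 3/7 luminescence was read after 1 h at room temperature. Data normalized to DMSO and 10 uM staurosporine; AC50 from Hill fits.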

Assay [12] can be described thus: Cellular Toxicity (caspase-3) BJ (AID 658).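 Further: 0% = DMSO basal and 100% = 10 µM staurosporine.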 The essentials:
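Caspase-Glo 3/7 luminescence, read 1 hr after reagent at room temperature, in normal BJ fibroblasts exposed 16 hours at 37 °C. AC50 values from Hill-equation concentration-response, scaled between DMSO basal and 10 uM staurosporine as 100%.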

Assay [13] in a line: Cellular Toxicity (caspase-3) MRC-5 (AID 659).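 Further: 0% = DMSO basal and 100% = 10 µM staurosporine.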 The essentials:
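Luminescent Caspase-Glo 3/7 read-out (1 h, room temperature) after a 16 h, 37 °C compound exposure of MRC-5 lung fibroblasts at 1500 cells/well. Concentration-response AC50 from Hill equation; 0% DMSO, 100% 10 uM staurosporine.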

Assay [14] can be described thus: Cellular Toxicity (caspase-3) SK-N-SH (AID 661).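 Further: 0% = DMSO basal and 100% = 10 µM staurosporine.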 The essentials:
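Luminescent Caspase-Glo 3/7 read-out after 16 hr compound exposure of SK-N-SH neuroblastoma cells at 37 °C. Signal increase normalized to DMSO (basal) and 10 uM staurosporine (100%); AC50 from Hill equation fits of qHTS concentration-response data.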

Assay [15] can be described thus: Cellular Toxicity (caspase-3) H-4-II-E (AID 663).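 Further: cells exposed to compound for 16 hr before readout.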 The essentials: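 Caspase 3/7 activation measured by luminescent aminoluciferin substrate cleavage after 16 hr compound treatment of H-4-II-E cells in complete medium. Increase normalized between DMSO (basal) and 100 uM tamoxifen (100%); Hill-equation AC50 from concentration-response.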
Assay [16] is described as follows: Cellular Toxicity (caspase-3) Renal Proximal Tubule (AID 667).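 Further: cells exposed to compound for 16 hours at 37 °C before detection; 0% = DMSO basal and 100% = 10 µM staurosporine.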 Conditions: renal proximal tubule cells; at 91.7 µM (top of the series), primary cells freshly taken from rat, solvent-only wells 0%, staurosporine 100% unless noted. Put shortly:
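Primary rat proximal tubule cells, 1000/well, 5 h plating at 37 °C, then compound 16 h at 37 °C. Caspase-Glo 3/7 reagent, 1 h RT, luminescence. Normalized to DMSO (basal) and 10 uM staurosporine (100%); Hill-fit AC50.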

The nature of assay [17]: qHTS Assay for Identification of Small Molecule Inducers of Hypoxia Response (AID 2120; active means well fitted curve in the direction sought with a large enough effect in the signal ratio, with a control signal flat, not every such curve was filed as active; the % refers to the signal ratio; further: 0% is about no effect). Put shortly:
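Read-out: CCF4 FRET emission ratio 460nm/530nm (excitation 405nm), converted to %Activity, with AC50 fitted across a compound titration. ME-180 cells carried an HRE-driven beta-lactamase reporter; compound exposure 17 h, 37 degrees C.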

The nature of assay [18]: qHTS assay for small molecule agonists of the antioxidant response element (ARE) signaling pathway measured by Nrf2-dependant transcriptional activity - cell viability counter screen (AID 720653; active means well fitted curve in the direction sought with a large enough effect in the repeat runs; an effect the other way counts as inactive or inconclusive; further: on the % scale 0 is the no-effect control and ±100 the full control effect). Conditions: ARE-bla HepG2 viability, CellTiter-Glo ATP luminescence, 16 h; active compounds read low. The essentials: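 Cytotoxicity counter screen: intracellular ATP quantified by CellTiter-Glo luminescence in the same ARE-bla HepG2 plates, after 16 h compound exposure and a 2 h beta-lactamase substrate step.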

The nature of assay [19]: qHTS assay for cell viability of HEK293 cells (AID 743288). Further: on the % scale 0 is the no-effect control and ±100 the full control effect; nearly all actives have a fitted effect of over 50% in size. Conditions: ATP luminescence (CellTiter-Glo), 18 h; max response: active compounds read low. Put shortly: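 After 18 h compound exposure at 37 C, parental HEK293 cells (2,000/well) are lysed with CellTiter-Glo and luminescence is read following 30 min at room temperature.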
Assay [20] can be described thus: qHTS assay for cell viability of the p53RE-bla HCT-116 cell line (AID 743292). Further: on the % scale 0 is the no-effect control and ±100 the full control effect; nearly all actives have a fitted effect of over 55% in size. Put shortly: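 After plating at 4,000 cells per well and a 5 h rest at 37 C, HCT-116 cells carrying p53RE-bla received test chemicals in DMSO. Sixteen hours later at 37 C, CellTiter-Glo was added and luminescence recorded following 30 min at room temperature.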

For the molecule `OCC1=C[C@@H](O)[C@@H]2C=CO[C@@H](OC3O[C@H](CO)[C@@H](O)[C@H](O)[C@H]3O)[C@H]12` (some centres undefined), the Potency result in [1] was “inactive”.

In the case of `CC1(C)CC[C@]2(C(=O)O)CC[C@]3(C)C(=CCC4[C@@]5(C)CC[C@@H](O)C(C)(C)C5CC[C@]43C)C2C1` (some centres undefined), in [1], the Potency result was “inactive”.

Regarding `O=C=NC1CCCCC1`, the Potency in [2], in assay [3] and in assay [4] was > 92 µM throughout. Further, the activity change, negative = cytotoxicity in [5] is -6.26% and 7.73%; in assay [8] it was -5.86% and -0.993%. Moreover, the Potency entry in [6], in assay [7] and in assay [20] was “inactive” throughout. The caspase-3 activation in assay [9] is -0.599% and -1.26%; in assay [16], 5.04% and -5.65%. In addition, the call in assay [10], in assay [11], in [12], in assay [13], in assay [14] and in assay [15] was inactive. Further, the molecule was called inactive in [17]. The max response is 3.13% and -2.08% in assay [18]; -2.8% and 0.863% in assay [19].

For the molecule `C=CC(C)(CCC=C(C)C)OC(C)=O` (centres undefined), the Potency result in [1] was “inactive”.

Take `CCCCCCCCCCCCCCCCCCCCCCCCCCCCCCO`: the activity change, negative = inhibition in assay [1] was 8.26% [at 3.26 µM].

On to `CC(C)=CCC[C@](C)(O)[C@H]1CC[C@]2(C)[C@@H]1[C@H](O)CC1[C@@]3(C)CC[C@H](O)C(C)(C)[C@@H]3[C@@H](O[C@@H]3O[C@H](CO)[C@@H](O)[C@H](O)[C@H]3O[C@@H]3O[C@H](CO)[C@@H](O)[C@H](O)[C@H]3O)C[C@]12C` (some centres undefined), for which, in assay [1], the Potency entry was “inactive”.

For `C=C(C)[C@H]1CC=C(C)C(=O)C1`, the Potency result in assay [1] is “inactive”.

Consider `OCCc1ccc(O)cc1`, for which the Potency entry in assay [1] was “inactive”.

In the case of `CC1=C2[C@H]([C@@H](C)CC[C@@H]2/C=C(\C)C(=O)O)[C@@H](O)C1`, the Potency entry in assay [1] was “inactive”.

With `O=C(O[C@@H]1Cc2c(O)cc(O)cc2O[C@H]1c1cc(O)c(O)c(O)c1)c1cc(O)c(O)c(O)c1`, in [1], the Potency result is “inactive”.

For the molecule `C=C1CC[C@H]2C[C@@H]1C2(C)C`, the Potency result in assay [1] was “inactive”.

For `NC(Cc1c[nH]c2ccccc12)C(=O)O` (centres undefined), in assay [1], the Potency entry is “inactive”.

Regarding `CCCCCCCC/C=C\CCCCCCCCCCCC(=O)O`, the Potency result in assay [1] was “inactive”.

Turning to `CCCCCC(=O)O`, the Potency result in [1] was “inactive”.

With `CC1=CCC2CC1C2(C)C` (centres undefined), the Potency result in [1] was “inactive”.

Take `CC(C)=CCC[C@](C)(OC1OC(COC2OCC(O)C(O)C2O)C(O)C(O)C1O)[C@H]1CC[C@]2(C)[C@@H]1[C@H](O)C[C@@H]1[C@@]3(C)CC[C@H](OC4OC(CO)C(O)C(O)C4OC4OC(CO)C(O)C(O)C4O)C(C)(C)[C@@H]3CC[C@]12C` (some centres undefined): the Potency result in [1] was “inactive”.

For `CC(C)[C@H](C)CC[C@@H](C)[C@H]1CC[C@H]2[C@@H]3CC=C4C[C@@H](O)CC[C@]4(C)[C@H]3CC[C@]12C`, the Potency result in assay [1] is “inactive”.

On to `CC/C=C\C/C=C\C/C=C\C/C=C\CCCCC(=O)O`, for which the activity change, negative = inhibition in assay [1] was -0.921% [at 3.26 µM].

Take `CC1CC[C@]2(C(=O)O)CC[C@]3(C(=O)O)C(=CCC4[C@@]5(C)CC[C@H](OC6OC(C)C(O)C(OC7OC(CO)C(O)C(O)C7O)C6O)C(C)(C)C5CC[C@]43C)C2C1C` (some centres undefined): the Potency result in [1] was “inactive”.

For the molecule `Cc1c(C)c2c(c(C)c1O)CC[C@@](C)(CCC[C@H](C)CCC[C@H](C)CCCC(C)C)O2`, the Potency result in [1] was “inactive”.

For `CN(CC(=O)O)C(=N)N`, in [1], the Potency entry was “inactive”.

Turning to `C=CC1CC=CCC1` (centres undefined), the Potency in assay [2], in assay [3] and in [4] was > 92 µM in each case. For the same molecule, the activity change, negative = cytotoxicity was 0.971% in [5] and 3.71% in [8]. The Potency entry in assay [6], in assay [7] and in [20] was “inactive” throughout. Moreover, the values for the caspase-3 activation in assay [9] and in [16] were 0.736% and 5.69%, respectively. The molecule was called inactive in [10], in assay [11], in assay [12], in assay [13], in [14] and in assay [15]. In assay [17], the outcome was inactive. In addition, the max response is 1.14% and 1.26% in assay [18]; -5.12% and -6.19% in [19].

For `C=CCc1ccc(OC)c(OC)c1`, the Potency entry in [1] is “inactive”.

(Values after PubChem BioAssay (NCATS).)
